Reference: PubChem BioAssay AID1903 (Southern Research Specialized Biocontainment Screening …, 2009)
The whole screen tested about 310,000 compounds, of which about 1,200 (0.39%) were called active. No rule for the calls is given here. A selection follows. Results with a measured potency or affinity are listed apart.

The compounds below were run against Large T antigen (Simian virus 40) (UniProt P03070) (assay: SV40 large T antigen inhibitors, biochemical (AID 1903)). Details: SV40 large T antigen ATPase/helicase inhibition assay; at 20 µM; hits give high values.
Large T antigen (Simian virus 40), sequence (P03070 whole entry, looked up): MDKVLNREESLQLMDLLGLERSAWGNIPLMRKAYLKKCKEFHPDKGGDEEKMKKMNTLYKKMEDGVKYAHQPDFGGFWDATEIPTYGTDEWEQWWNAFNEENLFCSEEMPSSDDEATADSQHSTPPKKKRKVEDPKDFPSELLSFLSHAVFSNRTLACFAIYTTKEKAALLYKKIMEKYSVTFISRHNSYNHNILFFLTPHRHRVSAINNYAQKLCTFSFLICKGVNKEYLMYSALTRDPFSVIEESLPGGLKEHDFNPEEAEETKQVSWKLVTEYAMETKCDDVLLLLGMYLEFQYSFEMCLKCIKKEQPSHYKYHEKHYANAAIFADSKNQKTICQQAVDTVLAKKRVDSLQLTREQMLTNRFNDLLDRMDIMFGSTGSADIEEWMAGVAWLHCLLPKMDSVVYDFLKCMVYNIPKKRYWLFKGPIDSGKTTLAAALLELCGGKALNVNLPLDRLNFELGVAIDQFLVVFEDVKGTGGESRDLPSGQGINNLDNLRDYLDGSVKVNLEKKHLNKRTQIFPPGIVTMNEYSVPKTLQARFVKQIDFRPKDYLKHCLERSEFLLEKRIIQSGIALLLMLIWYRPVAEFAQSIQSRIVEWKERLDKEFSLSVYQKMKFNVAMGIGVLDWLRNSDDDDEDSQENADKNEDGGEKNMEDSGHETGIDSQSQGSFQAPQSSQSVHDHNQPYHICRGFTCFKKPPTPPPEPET

inhibition, inactive:
CC(Nc1c[nH]c(=O)[nH]c1=O)c1ccccc1 (stereo not given) 28.4%
N#CC1=C(N)N2C(=C(C#N)C13CCCCC3)SC1CCCCC12O (stereo not given) 2.16%
CCc1cc(Cn2nc(-c3ccccc3)cc2C(=O)NCc2ccccc2OC)on1 2.01%
COc1ccccc1CC(NC(C)=O)C(=O)N1CCN(C(=O)Nc2ccccc2Cl)CC1 (stereo not given) 11.4%
Cc1ccc(NC(=O)c2ccc3nsnc3c2)c(C)c1 3.08%
O=C(NC(C1CC1)C1CC1)C1CCC(=O)N(CCCN2CCCC2=O)C1 (stereo not given) 8.58%
FC(F)(F)c1cccc(Nc2nc(N3CCOCC3)nc(N3CCOCC3)n2)c1 6.77%
COc1ccc(/C=C2\CCC(C3CCCC3)C2=O)c(OC)c1OC (stereo not given) 15.3%
Cc1ccc(S(=O)(=O)Nc2ccc(Oc3cccnc3)nc2)cc1 9.11%
CC(=O)Nc1ccc(SC[C@H](c2ccccc2)N2CCN(CCc3ccccc3)CCC2=O)cc1 16.3%
COc1ccc(-c2nnc(-c3cc4ccccc4oc3=O)o2)cc1 -1.16%
O=C(C1CCCN(Cc2cccc(Cl)c2)C1)N1CCCCC1 (stereo not given) 2.11%
COc1cc(SC)ccc1C(=O)Nc1ncc(Cl)cc1Cl -2.54%
CNC(=S)N/N=C/c1cn(CCOc2ccc(OC)cc2)c2ccccc12 6.11%
Cc1c(CN(C)C)c2c(n1Cc1ccccc1)C(=O)c1ccccc1-2 2.92%
CCOc1cc(/C=N/n2c(C)nnc2C)ccc1O 27.2%
CCOc1cc(/C=N/n2cnnc2)cc(Br)c1O 23.3%
Clc1ccccc1Cn1nc(-c2ccccc2)nc1-c1ccccc1 1.23%
Cn1ccnc1SCC(=O)Nc1cc(C(F)(F)F)ccc1N1CCOCC1 7.01%
COC(=O)c1ccc2c(=O)n(-c3ccc(OC)cc3)c(=S)[nH]c2c1 6.42%
O=C(COC(=O)CCC1CCCC1)NCc1ccc(Cl)cc1 17.3%
COC(=O)c1cn(CCOc2ccccc2F)c2ccccc12 1.53%
O=[N+]([O-])c1cn(Cc2ccc(Cl)cc2)cn1 1.06%
Cc1cccc(N2C(=O)/C(=C\c3ccc(C(=O)O)cc3)c3ccccc3C2=O)c1 36.5%
CCOc1cc(/C=C2\C(=O)N(c3cccc(C(F)(F)F)c3)C(=O)c3ccccc32)ccc1O 9.18%
CC(C)c1nnc(NC(=O)c2cccnc2)s1 2.86%
O=C(Nc1ccccc1)NC1(C(=O)N2CCC(O)CC2)CCCCC1 4.76%
OC1CCN(C(=S)Nc2ccc(Oc3ccccc3)cc2)CC1 -15.6%
C/C(=N\NC(=O)C(C)Sc1ccccc1)C(C)(C)C (stereo not given) 17.5%
CC(CCc1ccc(O)cc1)NCc1ccc(Br)cc1 (stereo not given) 3.95%
OCCc1ccc(O)cc1 27%
N/C(=N\OC(=O)Cc1cccs1)c1cccc([N+](=O)[O-])c1 3.85%
COc1cc(OC)cc(C2C(C#N)=C(N)Oc3n[nH]c(-c4cccnc4)c32)c1 (stereo not given) 16.8%
COc1cc(Br)c(C2C(C#N)=C(N)Oc3n[nH]c(-c4cccnc4)c32)cc1OC (stereo not given) 18.6%
COc1cc(OC)c2c(c1)C(=O)OC2OC (stereo not given) 2.96%
CC(NC(=O)CS(=O)(=O)c1ccccc1)c1ccccc1 (stereo not given) 25%
O=C(c1cccc(-c2ccc(O)cc2)c1)N1CCN(c2ccc(F)cc2)CC1 1.57%
O=C(c1ccc2ccccc2c1)N1CCN(c2ccccc2)CC1 10.3%
O=C(c1ccc2ncsc2c1)N1CCN(c2ccccc2Cl)CC1 11.3%
O=C(c1ccc2ccccc2c1)N1CCCC1 0.92%
COc1ccc(-c2cccc(C(=O)N3CCOCC3)c2)cc1 9.81%
O=C(c1ccc2ncsc2c1)N1CCCCC1 18.2%
CCOC(=O)c1nn(-c2ccc(F)cc2)c(=O)cc1OCC(=O)N1CCN(c2ccccc2)CC1 5.17%
CCN(CC)C(=O)C[n+]1ccc(C(N)=O)cc1 4.68%
Fc1ccccc1/C=N/n1c(COc2ccccc2)n[nH]c1=S 6%
Cc1cc(Br)cc(Cl)c1OCC(=O)NC(=O)NCc1ccccc1 1.39%
CCN1C(=O)[C@H]2[C@@H](c3ccc(C)cc3)N3C(=O)N(c4ccc(C(F)(F)F)cc4)C(=O)[C@@]3(Cc3ccccc3)[C@H]2C1=O 4.67%
CC(C)C[C@H](NC(=O)CCn1nnc2ccccc2c1=O)C(=O)O 9.82%
O=C(O)CNC(=S)N(Cc1ccccc1F)C1CCCCC1 4.15%
O=C(Oc1ccc(-c2cnc3ccccc3n2)cc1)c1cccc([N+](=O)[O-])c1 3.96%
O=C(Oc1ccc(-c2cnc3ccccc3n2)cc1)c1cc([N+](=O)[O-])ccc1Cl 7.12%
COCC(C)NC(=O)c1noc2c1CCc1cc(OC)ccc1-2 (stereo not given) -0.97%
CCOc1ccc(NCc2cc3cc(OC)ccc3[nH]c2=O)cc1 28.1%
Cc1ccc2nc(-c3cccc(N)c3)[nH]c2c1 5.37%
Cc1ccc2nc(-c3ccccc3N)[nH]c2c1 -2.07%
CCOC(=O)c1c(S(=O)(=O)NCc2ccc(C)o2)c(C)n(C)c1C 2.28%
CC(C)c1ccc(CNc2ccc(N3CCOCC3)cc2)cc1 9.24%
c1cc(CNc2ccc(N3CCOCC3)cc2)ccn1 1.95%
COc1ccc(OCC(=O)Nc2ccc(N3CCOCC3)cc2)cc1 12.4%
COc1ccc(CCC(=O)Nc2ccc(N3CCOCC3)cc2)cc1 8.67%
COc1cccc2cc(C(=O)N(Cc3cccs3)CC3CCCO3)c(=O)oc12 (stereo not given) 5.05%
CCn1cc(C2=NC(c3ccccc3)CO2)c2ccccc21 (stereo not given) 14.4%
Cc1ccc(Sc2ncnc(N)c2[N+](=O)[O-])cc1 2.16%
CSc1nc(Cl)cc(Nc2ccccc2N)n1 22%
CNc1cc(Cl)nc(SC)n1 5.2%
CCNC(=O)O/N=C1\CCCCC1c1ccc([N+](=O)[O-])cc1[N+](=O)[O-] (stereo not given) 11.8%
N#C/C(=C\c1coc2ccccc2c1=O)C(N)=S 11.5%
O=C1NN(c2ccccc2)C(=O)/C1=C\c1coc2ccc(O)cc2c1=O 51.3%
COc1ccc(CCNC(=O)C/C(C)=N/NC(=O)C23CC4CC(CC(C4)C2)C3)cc1OC 5.44%
COC(=O)C1=C(C)N(Cc2ccco2)C(=O)/C1=C\c1ccc(N(C)C)cc1 3.05%
COc1ccc(-n2c(C)cc(/C=C3\SC(=S)N(Cc4ccco4)C3=O)c2C)cc1 2.87%
COC(=O)C1=C(C)N(Cc2ccco2)C(=O)/C1=C\c1ccc([N+](=O)[O-])cc1 31.3%
COc1ccc(NC(=O)CC2C(=O)N(Cc3ccco3)C(=S)N2C(C)C)cc1 (stereo not given) 12%
COc1ccc(N2C(=O)CC(c3cc(OC)c(OC)c(OC)c3)CC2=O)cc1 8.69%
COC(=O)c1nn(-c2nc(-c3ccc(OC)c(OC)c3)cc(C(F)(F)F)n2)cc1[N+](=O)[O-] 9.35%
N=C1/C(=C\c2ccc(-c3cc(Cl)cc(Cl)c3)o2)C(=O)N=C2SC=C(c3ccccc3)N12 -1.62%
COC(=O)c1ccc(N2NC(=O)/C(=C/c3ccc(-c4ccc(Cl)c(C(=O)O)c4)o3)C2=O)cc1 37%
O=C1NN(c2cccc(Br)c2)C(=O)/C1=C/c1ccc(-c2cc([N+](=O)[O-])ccc2O)o1 38.2%
Cc1ccc(Sc2ccc(/C=C3/C(=O)NN(c4ccccc4)C3=O)o2)cc1 20.1%
COc1ccc(Sc2ccc(/C=C3\C(=O)NN(c4ccccc4)C3=O)o2)cc1 32.2%
O=C1NN(c2ccccc2)C(=O)/C1=C/c1ccc(Sc2ccc(Cl)cc2)o1 11.2%
O=C1NN(c2ccc(Cl)c(Cl)c2)C(=O)/C1=C/c1ccc(-c2ccccc2C(=O)O)o1 28.4%
N=C1/C(=C\c2ccc(-c3cccc(Cl)c3)o2)C(=O)N=C2SC=C(c3ccccc3)N12 7.39%
COc1ccccc1N1CCN(CC(O)c2ccccc2)CC1 (stereo not given) -5.22%
CC(=O)Nc1nc2ccc(S(=O)(=O)N3CCCCC3)cc2s1 11.1%
CCSC1=NCCN1S(=O)(=O)c1ccc(NC(C)=O)cc1 4.92%
CN(C(=O)c1ccc2c(c1)CCN2S(C)(=O)=O)c1ccccc1 -0.23%
Cc1cc(C)c2c(=O)[nH]c(SCc3ccccc3C)nc2n1 1.53%
CCC(=O)Oc1ccc(C(=O)Nc2cccc(NC(=O)c3ccco3)c2)cc1 -2.07%
Cc1ccc(OCC(=O)Nc2ccc(F)cc2)c([N+](=O)[O-])n1 6.19%
Cc1ccc(NC(=O)C2CCN(S(=O)(=O)c3cnc[nH]3)CC2)cc1C 12%
COc1ccccc1OCC(=O)Nc1nonc1NC(=O)COc1ccccc1OC 11.7%
CC(=O)Nc1ccc(N2CC(C)(C)C2=O)cc1 14.5%
COc1ccc(F)cc1S(=O)(=O)N1CCCC(C)C1 (stereo not given) 4.43%
OCCC1CN(Cc2cccc(C(F)(F)F)c2)CCN1Cc1ccccc1 (stereo not given) 5.73%
